Test results from publication PMC5540273 (PLoS ONE, 2017).

What was measured:
BIKE = test system: T1, BIKE
T1 construct: gene BMP2K

BRK = test system: T2, BRK
T2 construct: gene PTK6

CDC2L5 = test system: T3, CDC2L5
T3 construct: gene CDK13
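Also: kd values determined as follow-up on hits from a single-replicate KINOMEscan panel screen.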

## O=S(=O)(c1ccc(-c2ccnc3[nH]ccc23)cc1)N1CCCC1 [GSK846226]
BIKE
  Kd: 7.2 µM

## Cc1ccc(NC(=O)Nc2cccc(C(F)(F)F)c2)cc1 [GSK955403]
BMPR1A
  Kd: > 10 µM

## O=C1NC(=O)C(N2CCc3ccccc32)=C1c1ccccc1Cl [SB-373598]
BMPR2
  Kd: > 10 µM

## NC(=O)c1nnc2ccccc2c1N
BMX
  Kd: > 10 µM

## O=C(O)COc1ncnc2cc(-c3ccc4[nH]ncc4c3)sc12
BRK
  Kd: > 10 µM

## Cc1c(O)cccc1Nc1ccnc2ccc(C(F)(F)F)cc12.Cl [GW466413]
BRK
  Kd: 0.19 µM

## CN(C)CCN(C)C(=O)c1cc(-c2ccncc2)c(-c2ccc(Cl)c(O)c2)o1.Cl.Cl [SB-710397]
BUB1
  Kd: 0.39 µM

## Cl.Oc1ccc(-c2nc(-c3ccccc3)[nH]c2-c2ccncc2)cc1 [SB-428218]
BUB1
  Kd: 0.56 µM

## Cc1c(Cn2ccn3c(=O)cc(N4CCOCC4)nc23)cccc1C(F)(F)F [GSK2289044]
CAMK2A
  Kd: > 10 µM

## Cc1cccc(-c2nc(C)cc(Nc3ccncc3)n2)n1 [GSK257997]
CAMK2D
  Kd: > 10 µM

## Cc1cc(-c2ccc3c(c2)CC[C@@H](N[C@@H](C)c2ccccc2)C3)cnc1N.Cl [GW412617]
CAMK2D
  Kd: > 10 µM

## CC(C)(C)c1ccc(C(=O)Nc2cn3cc(Cl)ccc3n2)cc1
CAMKK1
  Kd: > 10 µM

## CCCc1ccc(S(=O)(=O)NC2CCN(c3ccnc(Nc4ccc(F)cc4)n3)C2)cc1 (stereo not drawn) [GSK1379715]
CDC2L5
  Kd: > 10 µM

## CCn1c(-c2ccccn2)nc2cnccc21 [SB-736398]
CDC2L5
  Kd: > 10 µM

## O=C(Nc1n[nH]c2nc(-c3nccs3)c(Br)cc12)C1CC1 [SB-742251]
CDK2
  Kd: 0.35 µM

## O=C(Nc1n[nH]c2nc(-c3nccs3)c(Br)cc12)C1CCCC1 [SB-742609]
CDK2
  Kd: 0.28 µM
CDK4
  Kd: 4.2 µM

## O=C(Nc1n[nH]c2cc(-c3cccc(F)c3F)ccc12)C1CC1 [SB-733894]
CDK8
  Kd: > 10 µM
